These results are taken from PubChem BioAssay AID493034 (The Scripps Research Institute Molecular Screening Center, 2011).

Out of some 2,400 compounds screened, about 2,200 (92%) were called active. The set was probably picked from earlier hits. This is one part of the list. Unmarked numbers belong to inactive results.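 Rule for the calls: active = mean inhibition over triplicate runs exceeds the cutoff derived for the earlier primary screen (cut at about 25% in these data); inactive = the rest.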

The target in this assay is Platelet-activating factor acetylhydrolase IB subunit alpha2 (Homo sapiens) (UniProt P68402). In words: PAFAH1B2 inhibitors, confirmation, biochemical, fluorescence polarization, FP-rhodamine probe, triplicate (AID 493034).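 Note: 0% = enzyme with DMSO and 100% = wells lacking PAFAH1B2 protein; inhibitors lower polarization by leaving the probe unbound.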 Particulars: recombinant PAFAH1B2, FP-rhodamine probe fluorescence polarization; at 3.39 µM; active compounds read high.
Sequence of Platelet-activating factor acetylhydrolase IB subunit alpha2 (Homo sapiens) (P68402 whole entry, looked up): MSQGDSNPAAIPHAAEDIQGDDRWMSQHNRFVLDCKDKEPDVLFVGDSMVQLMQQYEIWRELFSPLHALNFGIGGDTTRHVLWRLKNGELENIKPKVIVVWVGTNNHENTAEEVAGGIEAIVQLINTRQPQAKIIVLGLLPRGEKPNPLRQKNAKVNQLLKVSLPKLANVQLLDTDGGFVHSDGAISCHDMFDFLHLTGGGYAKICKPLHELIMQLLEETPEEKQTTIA
As usually defined, the inhibition is the drop in the measured response relative to a control, in per cent. As to `Nc1nc(-c2ccc(Br)cc2)cs1`, the inhibition was 92.3% (active). For `COc1ccccc1NC(=S)NCCc1ccc(Cl)cc1`, the inhibition was 25.7% (active). The value for `O=C(O)CC/C(=C\c1ccc(N2CCCC2)c([N+](=O)[O-])c1)c1nc2ccccc2s1` was 84.2% (active); that for `C/C(CC(C)(C)C1CCCCC1)=N\NC(N)=S` was 30.1% (active).

As for `C[C@H](CO)N1C[C@H](C)[C@@H](CN(C)C(=O)Nc2ccc(C(F)(F)F)cc2)Oc2c(NC(=O)Nc3ccc4c(c3)OCO4)cccc2C1=O`, the inhibition was 44.2% (active). For the molecule `CC1CCN(S(=O)(=O)c2ccc(N/N=C(/C#N)C(N)=O)cc2)CC1`, the inhibition was 27.9% (active). The value for `O=C(CCc1ccccc1)c1c(O)cc(O)cc1O` was 26.6% (active); that for `O=C(O)CCN1C(=O)C2C3CC(C2C1=O)C1C(c2ccccc2)c2sc(=O)[nH]c2SC31` (stereo unspecified) was 79.6% (active); that for `Cc1c(C(=O)N2CCOCC2)cc(C(C)(C)C)n1-c1ccccc1` was 41% (active). Regarding `CC1CCC2C(C1)c1sc(=O)[nH]c1SC2(C)C` (stereo unspecified), the inhibition is 55.2% (active). The value for `N#C/C(=C\c1cc2c(cc1Br)OCO2)c1ccc(C(=O)O)cc1` was 23.6%; that for `Cc1ccc(S(=O)(=O)Nc2cc(C)c(O)c(S(=O)(=O)c3ccc(C)cc3)c2)cc1` was 28.9% (active). Regarding `CCCCCCCCN1[C@@H](CC(=O)O)c2ccc(C(F)(F)F)cc2S1(=O)=O`, the inhibition is 21.7%. The value for `CCOC(=O)c1ccccc1NC(=O)CSc1nnc(C)c(=O)[nH]1` was 22.2%; that for `O=C(O)CNC(=O)C12CC3CC(CC(Cl)(C3)C1)C2` was 22.2%. The value for `O=C(COC(=O)C12CC3CC(CC(Br)(C3)C1)C2)NNC(=O)c1ccccc1` was 46.3% (active); that for `COc1ccc(S(=O)(=O)N2CCN(C(=O)[C@@H]3CCC(=O)N3C3OC(=O)c4ccccc43)CC2)cc1` (stereo partly specified) was 22.4%; that for `CCc1ccc(-c2nc(CSCC(=O)N3CCN(c4ccccn4)CC3)c(C)o2)cc1` was 53% (active). Turning to `O=S(=O)(NC(=NCCc1ccc(Cl)cc1)c1ccccc1Cl)c1cccs1`, the inhibition was 110% (active). The value for `CC(C(=O)Nc1ccccc1-c1ccccc1)N1CCN(S(=O)(=O)c2ccccc2)CC1` (stereo unspecified) was 22%; that for `Cc1ccc(OCCC(=O)OCC(=O)NC2CCCC(C)C2C)cc1` (stereo unspecified) was 21.5%. As for `Cc1ccc(S(=O)(=O)N2[C@@H](c3ccc(C(C)(C)C)cc3)C(C(=O)O)=CC[C@H]2c2ccc(C(C)C)cc2)cc1`, the inhibition is 89.3% (active). For `Cc1ccc(N2C(=O)CC(Sc3nc4ccccc4o3)C2=O)cc1Cl` (stereo unspecified) the value was 20.1%. The value for `C[C@H](NC(=O)c1nc[nH]c1C(=O)NCC(=O)OCc1ccccc1)c1ccccc1` was 23.8%. The value for `O=S(=O)(Nc1ccc2cn[nH]c2c1)c1ccc(Cl)cc1` was 18.1%.

For `COc1ccc(S(=O)(=O)Nc2ccc3c(c2)CC(=O)N([C@@H](C)CO)C[C@@H](C)[C@@H](CN(C)Cc2ccccc2)O3)cc1`, the inhibition was 26.1% (active). For `C[C@H]1CN([C@@H](C)CO)C(=O)c2cccc(NC(=O)Nc3ccc(C(F)(F)F)cc3)c2O[C@@H]1CN(C)C(=O)Nc1ccc(F)cc1` the value was 57% (active); for `O=C(Cc1ccc(Br)cc1)Nc1ncc([N+](=O)[O-])s1`, 28.4% (active). Turning to `Nc1nc(-c2ccc(F)cc2)cs1`, the inhibition was 55.6% (active).

Regarding `O=C(CNC(=O)OCc1ccccc1)Oc1cc2oc(=O)cc(-c3ccccc3)c2cc1Cl`, the inhibition was 50.6% (active).

As to `CC1(c2ccc(Cl)cc2)NC(=S)N2C1NC(=S)N2c1ccccc1` (stereo unspecified), the inhibition was 18.1%.

On to `CN(C(=O)COC(=O)c1ccc(Cl)c(S(=O)(=O)NCc2ccccc2)c1)C1CCS(=O)(=O)C1` (stereo unspecified), for which the inhibition is 19.1%. The value for `CCOC(=O)C(CC(=O)O)=C(c1ccccc1)c1ccccc1` was 17.7%. For `O=C(CCNS(=O)(=O)c1ccccc1)NCCCSc1ccccc1`, the inhibition was 22.4%.

`O=[N+]([O-])c1cc(C2Nc3cccc4cccc(c34)N2)ccc1Cl`: the inhibition is -0.07%. The value for `O=C(CSc1ccccc1)NC(=O)NCc1ccccc1` was 21.7%; that for `CCOc1ccc(OCCSc2nc3ccccc3c(=O)[nH]2)cc1` was 3.03%.

Turning to `O=C1OC[C@@H]2CCCN2C(=O)[C@@H](CC(=O)N(CCO)Cc2ccccc2)C/C=C\C[C@H]1Cc1ccc(F)cc1`, the inhibition was 29.1% (active).

With `CC1CCN(S(=O)(=O)c2ccc(NC(=O)Cc3cccs3)cc2)CC1`, the inhibition is 19.6%. On to `Cc1cccc(OCC(=O)NCC(=O)N/N=C/c2cc(Br)cc(Br)c2O)c1`, for which the inhibition was 19.1%. The value for `N=c1c(S(=O)(=O)c2ccc(Cl)cc2)cc2c(=O)n3ccccc3nc2n1CCN1CCOCC1` was 22.3%; that for `O=c1[nH]c2c(s1)C(c1ccccc1)C1C3CCC(C3)C1S2` (stereo unspecified) was 36.8% (active); that for `O=C(Oc1ccc(OC(=O)c2ccco2)c(S(=O)(=O)c2ccc(Br)cc2)c1)c1ccco1` was 34% (active). For `O=C(NCc1cccnc1)C(=O)Nc1nc(C23CC4CC(CC(C4)C2)C3)cs1` the value was 23.7%; for `CCOC(=O)CSc1nnc(NC(=O)CN2CCN(C=O)CC2)s1`, 3.79%; for `CC(NC(=O)CN(C)S(=O)(=O)c1cccc2nsnc12)c1ccccc1` (stereo unspecified), 22.2%. The value for `CCC(C)c1c(N)n(S(=O)(=O)c2ccc(C)cc2)oc1=O` (stereo unspecified) was 23.5%; that for `NC(=S)N=Nc1c(O)n(CCCl)c2ccc(Br)cc12` was 30.4% (active); that for `Cc1ccc(O)c(N=Cc2cc(Cc3ccccc3)cc([N+](=O)[O-])c2O)c1` was 20.2%. Take `Clc1ccc(COc2cccc(CNCc3ccncc3)c2)cc1`: the inhibition is 19.2%.

Consider `Cc1ccc(S(=O)(=O)n2ccc3c(OCCOCCSCC(NC(=O)OC(C)(C)C)C(=O)O)cccc32)cc1` (stereo unspecified), for which the inhibition is 85.8% (active).

Turning to `O=C(NCc1ccccc1)C12CC3CC(CC(Br)(C3)C1)C2`, the inhibition is 27.1% (active). For `Cn1c(=O)oc2cc(S(=O)(=O)NCCC(=O)NCCc3ccc(Cl)cc3)ccc21` the value was 19.6%; for `Cc1nc(-c2cccc(S(=O)(=O)N3CCC(C)CC3)c2)cs1`, 23.7%; for `CCN1C(=O)N/C(=C/c2cc(C)n(Cc3ccccc3)c2C)C1=O`, 77.5% (active).

As to `CC(C)(C)[C@@H]1COC(=O)[C@H](Cc2ccc(F)cc2)C/C=C\C[C@@H](CC(=O)NCCO)C(=O)N1`, the inhibition was 17.5%. The value for `O=C(NNC(=O)C12CC3CC(CC(C3)C1)C2)c1cccc([N+](=O)[O-])c1` was 18.9%.

Regarding `CC(Nc1ccc(Cl)cc1)c1cc(Cl)ccc1O` (stereo unspecified), the inhibition is 42.3% (active). `CC1(C)Cc2ccccc2C2=C(C(=O)N3CCCCCC3)C(=O)C(=O)N21`: the inhibition is 64.2% (active). For `Cc1ccc(S(=O)(=O)Oc2ccc(C3C4=C(CCCC4=O)N(CCC(=O)O)C4=C3C(=O)CCC4)cc2Cl)cc1` the value was 33.9% (active); for `COc1cc(C(=O)O[C@H]2CC(C)=CC[C@@]3(C)CC[C@@](O)(C(C)C)[C@H]23)ccc1O`, 23.9%; for `CC(=O)C[C@H](O)CC(=O)[C@H]1OC(=O)CCCCCCCCc2ccccc21`, 31.4% (active). For `Cc1ccc(S(=O)(=O)N2[C@@H](c3ccc(Br)cc3)C(C(=O)O)=CC[C@H]2c2ccc(C(C)C)cc2)cc1` the value was 93.5% (active); for `CCn1c(SCC(N)=O)nc2c(c1=O)C1(CCCC1)Cc1ccccc1-2`, 20.1%; for `CC(=O)C[C@@H](O)CC(=O)[C@H]1OC(=O)CCCCCCCCc2ccccc21`, 43.6% (active). `O=C(O)COc1ccc(Br)cc1C(c1c(C(=O)O)[nH]c2ccccc12)c1c(C(=O)O)[nH]c2ccccc12`: the inhibition was 46.4% (active). For `O=C(/C=C/c1ccc(F)cc1)NC(=S)NNC(=O)[C@H]1C[C@@H]1c1ccccc1` the value was 47.2% (active); for `O=C(CC1CC2CCC1C2)Nc1nc(-c2ccccn2)cs1` (stereo unspecified), 45.4% (active). For `O=C(O)CCc1ccc(S(=O)(=O)Nc2cc(C(F)(F)F)ccc2N2CCCC2)cc1` the value was 13.5%; for `Nc1n[nH]c2c1C1(CCCCC1)Cc1ccccc1-2`, 22%; for `CC1CCCC(NC(=O)c2cccc(S(=O)(=O)NCc3ccccc3)c2)C1C` (stereo unspecified), 18.3%. The value for `COC(=O)c1c(NC(=O)C2C3CCC(O3)C2C(=O)O)sc2c1CCCCCC2` (stereo unspecified) was 39.5% (active); that for `COc1ccccc1NC(=O)C(=O)NNS(=O)(=O)c1ccc2ccccc2c1` was 23.4%; that for `COc1ccc(/C=C2\SC(=O)N(CCCC(=O)Nc3cc(Cl)ccc3C(=O)O)C2=O)cc1` was 40.3% (active).

For `O=C(O)c1cc(NS(=O)(=O)c2ccc3ccccc3c2)ccc1O`, the inhibition is 35.9% (active). On to `O=C(CCN1C(=O)/C(=C/c2ccccc2F)SC1=S)N[C@@H](CO)Cc1ccccc1`, for which the inhibition was 60.2% (active).

`O=C(COC(=O)C12CC3CC(CC(Br)(C3)C1)C2)Nc1ccc2[nH]c(=O)[nH]c2c1`: the inhibition is 31.2% (active). For `O=C(CCc1ccc(O)cc1)c1c(O)cc(O)cc1O`, the inhibition is 22.2%. The value for `N#Cc1c(-c2ccccc2)nc(SCC(=O)N(c2ccccc2)c2ccccc2)[nH]c1=O` was 38.8% (active). The value for `Cc1c(NC(=O)CCSc2ccc(Cl)cc2)c(=O)n(-c2ccccc2)n1C` was 24%; that for `O=C1C(=O)C(c2ccccc2)C(=O)C1c1ccccc1` (stereo unspecified) was 25.4% (active).

`O=C(CSc1n[nH]c(-c2ccc(S(=O)(=O)N3CCCCC3)cc2)n1)Nc1nccs1`: the inhibition was 44.6% (active). The value for `Cc1ccc(C)c(NC(=O)CN(C)C(=O)c2ccc3[nH]c4c(c3c2)CC(C)CC4)c1` (stereo unspecified) was 29.8% (active); that for `N#Cc1ccc(S(=O)(=O)N2CCc3[nH]c4ccc(F)cc4c3C2)cc1` was 31.2% (active); that for `CC(NC(=O)c1cc2cc(Br)ccc2oc1=N)c1ccccc1` (stereo unspecified) was 21.8%.

For `CC(C)C1Nc2c(O)cc(Cl)c([N+](=O)[O-])c2C2C=CCC21` (stereo unspecified), the inhibition was 39.4% (active).
